Measured values reported in PubChem BioAssay AID1159580 (chemical genetic matrix, 2015).
“And” between values parts separate entries of the source, which are not always exact repeats. Equal entries are not always repeated. About 2,000 (36%) of roughly 5,500 compounds were called active. Inconclusive results (about 18%) are left out. Cut-off read from the data, not from the text of the source: active = normalized growth mostly below about 0.91 (no sharp cut-off); inconclusive = no clear call, values can overlap the other calls; inactive = mostly above about 0.92. The list shows a part of the results.

Assay: chemical genetic growth profiling, strain panel (AID 1159580);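 note: tested at 20 µM; growth read once vehicle control cultures reached saturation at 30 °C; 1 = growth at the plate median or of vehicle wells; lower values mean less growth of the strain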
Conditions: S. cerevisiae deletion strains, growth OD

Measured: normalized growth

CC(=O)OCC1=C(C(=O)O)N2C(=O)[C@@H](NC(=O)CSc3ccncc3)[C@H]2SC1
inactive: locus YAL013W, strain DEP1, stronger effect = lower value 0.988 | locus YAL021C, strain ccr4, stronger effect = lower value 1.02 | locus YAL026C, strain drs2, stronger effect = lower value 1.02 | locus YAL030W, strain snc1, stronger effect = lower value 1 | locus YBL061C, strain skt5, stronger effect = lower value 1.04 | locus YBR009C, strain hhf1, stronger effect = lower value 1.01 | locus YBR021W, strain FUR4, stronger effect = lower value 1.02 | locus YBR023C, strain chs3, stronger effect = lower value 1.04 | locus YBR171W, strain sec66, stronger effect = lower value 1.02 | locus YBR229C, strain ROT2, stronger effect = lower value 0.95 | locus YBR231C, strain swc5, stronger effect = lower value 1.04 | locus YBR279W, strain paf1, stronger effect = lower value 1.03 | locus YCL011C, strain gbp2, stronger effect = lower value 1.01 | locus YCL016C, strain dcc1, stronger effect = lower value 1.02 | locus YCL029C, strain bik1, stronger effect = lower value 1 | locus YCL061C, strain MRC1, stronger effect = lower value 1.01 | locus YCL069W, strain vba3, stronger effect = lower value 1.02 | locus YCR088W, strain abp1, stronger effect = lower value 1.02 | locus YDL005C, strain med2, stronger effect = lower value 1.02 | locus YDL035C, strain GPR1, stronger effect = lower value 0.959 | locus YDL040C, strain nat1, stronger effect = lower value 1.02 | locus YDL074C, strain BRE1, stronger effect = lower value 1 | locus YDL101C, strain DUN1, stronger effect = lower value 0.988 | locus YDL185W, strain tfp1, stronger effect = lower value 0.966 | locus YDL192W, strain arf1, stronger effect = lower value 0.984 | locus YDR001C, strain nth1, stronger effect = lower value 1.02 | locus YDR069C, strain doa4, stronger effect = lower value 1.04 | locus YDR101C, strain arx1, stronger effect = lower value 0.976 | locus YDR137W, strain rgp1, stronger effect = lower value 1 | locus YDR159W, strain sac3, stronger effect = lower value 1.03 | locus YDR162C, strain NBP2, stronger effect = lower value 0.946 | locus YDR195W, strain ref2 1.03 | locus YDR297W, strain sur2, stronger effect = lower value 1.02 | locus YDR318W, strain mcm21, stronger effect = lower value 0.99 | locus YDR334W, strain swr1, stronger effect = lower value 1.01 | locus YDR335W, strain msn5, stronger effect = lower value 1.03 | locus YDR388W, stronger effect = lower value 0.988 | locus YDR392W, strain spt3, stronger effect = lower value 0.957 | locus YDR502C, strain sam2, stronger effect = lower value 0.998 | locus YEL003W, strain gim4, stronger effect = lower value 1.03 | locus YEL037C, strain rad23, stronger effect = lower value 1 | locus YEL061C, strain CIN8 (second series), stronger effect = lower value 1.05 | locus YEL061C, strain CIN8, stronger effect = lower value 0.99 | locus YER015W, strain faa2, stronger effect = lower value 1.01 | locus YER016W, strain bim1, stronger effect = lower value 1.03 | locus YER110C, stronger effect = lower value 0.991 | locus YER111C, strain swi4, stronger effect = lower value 0.997 | locus YER155C, strain BEM2 (second series), stronger effect = lower value 0.992 | locus YER155C, strain BEM2, stronger effect = lower value 0.994 | locus YER167W, strain BCK2, stronger effect = lower value 0.995 | locus YFR010W, strain ubp6, stronger effect = lower value 1.02 | locus YGL078C, strain dbp3, stronger effect = lower value 0.995 | locus YGL086W, strain mad1, stronger effect = lower value 0.981 | locus YGL167C, strain pmr1, stronger effect = lower value 1.03 | locus YGL173C, strain kem1, stronger effect = lower value 1.03 | locus YGL227W, strain vid30, stronger effect = lower value 1.01 | locus YGL240W, strain doc1, stronger effect = lower value 1.03 | locus YGL248W, strain PDE1, stronger effect = lower value 1.01 | locus YGL253W, strain hxk2, stronger effect = lower value 1.02 | locus YGR078C, strain PAC10, stronger effect = lower value 0.989 | locus YGR135W, strain pre9, stronger effect = lower value 1.04 | locus YGR252W, strain gcn5, stronger effect = lower value 1.02 | locus YHR013C, strain ard1, stronger effect = lower value 1.03 | locus YHR027C, strain rpn1, stronger effect = lower value 1.02 | locus YHR030C, strain SLT2, stronger effect = lower value 0.983 and 0.995 | locus YHR079C, strain IRE1 (second series), stronger effect = lower value 0.997 | locus YHR079C, strain IRE1, stronger effect = lower value 1.01 | locus YHR094C, strain hxt1, stronger effect = lower value 0.991 | locus YHR129C, strain ARP1, stronger effect = lower value 0.984 | locus YHR142W, strain chs7, stronger effect = lower value 1.03 | locus YHR200W, strain rpn10, stronger effect = lower value 0.984 | locus YIL066C, strain RNR3, stronger effect = lower value 0.969 | locus YIL073C, strain SPO22, stronger effect = lower value 1.03 | locus YIL125W, strain kgd1, stronger effect = lower value 0.984 | locus YIR030C, strain dcg1, stronger effect = lower value 0.993 | locus YJL092W, strain hpr5, stronger effect = lower value 1.02 | locus YJL095W, strain BCK1 (second series), stronger effect = lower value 1.02 | locus YJL095W, strain BCK1, stronger effect = lower value 1.05 and 0.991 | locus YJL115W, strain asf1, stronger effect = lower value 1.03 | locus YJL129C, strain trk1, stronger effect = lower value 1.01 | locus YJL134W, strain LCB3, stronger effect = lower value 0.991 | locus YJL154C, strain vps35, stronger effect = lower value 1.02 | locus YJL164C, strain tpk1, stronger effect = lower value 1.01 | locus YJL166W, strain qcr8, stronger effect = lower value 1.03 | locus YJL168C, strain set2, stronger effect = lower value 0.99 | locus YJL187C, strain SWE1 (second series), stronger effect = lower value 1 | locus YJL187C, strain SWE1, stronger effect = lower value 1.02
